Only some compounds are listed: those with a hit (about 6% of all), similar ones and a draw of the others.
ALOX15 inhib = inhibitors of human 15-lipoxygenase (ALOX15); P16050; purified 15hLO-1, xylenol orange hydroperoxide absorbance; Potency, µM (titrated, usually from 57.1 µM), actives largely listed as inhibitors; 74,000 compounds, 1.4% hits; AID 887; also: nearly all actives have a fitted effect of over 55% in size
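Inhibition is scored from a chromogenic endpoint. After 15 min enzyme-compound contact, arachidonic acid (50 uM final) reacts 6 min with 40 nM 15hLO-1 at room temperature, then Fe-XO reagent is added for 30 min and absorbance ratio recorded.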
Tau fil binding = binders of human tau filaments | P10636 | recombinant tau filaments, thioflavin S fluorescence, 15 h; filaments grown with octadecylsulfate alongside compound | Potency, µM (titrated, usually from 57.1 µM) | 71,000 compounds, 2% hits | AID 596;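 also: actives lower thioflavin S fluorescence by blocking filaments or displacing dye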
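Quantitative HTS: thioflavine S signal from ODS-induced tau filaments, excited at 450 nm, emission 510 nm. Conditions: 1 uM tau, 30 uM ODS, 15 h at 37 C, pH 7.4.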
Pol III holo inh = inhibitors of bacterial DNA polymerase III holoenzyme | reconstituted DNA polymerase III holoenzyme replication, biochemical | Potency, µM (titrated, usually from 57.1 µM) | 71,000 compounds, 0.25% hits
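Reconstituted *E. coli* holoenzyme (0.35 nM Pol III, 1 nM beta, 154 nM SSB, 2 nM primase) was preincubated with compound for 15 min at RT. Synthesis on 1.4 nM ssM13Gori ran 35 min, then was stopped with PicoGreen/EDTA and read as dsDNA fluorescence.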
PK Bst = pyruvate kinase (B. stearothermophilus) modulation; Potency, µM; 51,000 compounds, 1.2% hits; AID 361; purified pyruvate kinase, luminescence ATP production; ribose 5-phosphate activator present at AC10; in the data active = potency below about 11 µM; inconclusive = mostly about 12 µM to 25 µM;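 the screen sought inhibitors and activators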
ERK AVP inh = inhibitors of vasopressin-stimulated ERK signaling pathway | 72,000 compounds, 0.99% hits | HEK293-V1b, vasopressin-stimulated pERK AlphaScreen | Potency, µM (series often up to 57.5 µM), actives largely listed as inhibitors; also: nearly all actives have a fitted effect of over 55% in size
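HEK293 cells stably expressing V1b receptor, seeded overnight in 1% FBS, were treated with compounds for 30 min at 37C, then stimulated 5 min with 25 nM vasopressin; phospho-ERK read by AlphaScreen SureFire after lysis.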
FLuc inh = blocks Photinus pyralis firefly luciferase activity | P08659 | purified firefly luciferase, luminescence, 8 min | Potency, µM (top dose mostly 57.1 µM), actives largely listed as inhibitors | 72,000 compounds, 2.2% hits | AID 411; also: nearly all actives have a fitted effect of over 40% in size
Target sequence (P08659 whole entry, looked up): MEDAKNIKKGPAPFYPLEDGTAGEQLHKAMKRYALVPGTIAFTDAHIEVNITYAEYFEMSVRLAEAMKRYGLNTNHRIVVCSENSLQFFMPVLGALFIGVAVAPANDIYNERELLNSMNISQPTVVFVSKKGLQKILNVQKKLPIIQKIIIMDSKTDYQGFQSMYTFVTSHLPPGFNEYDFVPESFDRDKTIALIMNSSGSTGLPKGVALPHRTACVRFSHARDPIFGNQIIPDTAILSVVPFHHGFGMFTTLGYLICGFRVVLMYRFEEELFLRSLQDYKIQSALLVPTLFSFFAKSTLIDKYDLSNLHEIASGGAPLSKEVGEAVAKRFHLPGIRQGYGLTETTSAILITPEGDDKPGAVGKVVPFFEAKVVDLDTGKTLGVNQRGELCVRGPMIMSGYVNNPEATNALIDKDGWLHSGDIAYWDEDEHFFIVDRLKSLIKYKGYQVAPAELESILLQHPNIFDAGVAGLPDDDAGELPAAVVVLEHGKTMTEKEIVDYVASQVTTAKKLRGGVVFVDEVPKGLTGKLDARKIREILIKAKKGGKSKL
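Here, luciferase activity is measured as luminescence following an 8 min room-temperature reaction at 10 uM ATP, pH 7.2. Every library sample is titrated.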
Hits are given with their value; i = inactive; ? = inconclusive; nt = no result shown; ! = not active in a repeat; [ ] = remark or other dose. Unless noted, calls follow the shape of the dose curve; as a rule, active = well fitted curve in the direction sought with a large enough effect; inconclusive = small, poorly fitted or top-dose-only effect, or another doubt; inactive = no such curve, though single readings can be large; an effect the other way counts as inactive or inconclusive.

SMILES | ALOX15 inhib | Tau fil binding | Pol III holo inh | PK Bst | ERK AVP inh | FLuc inh
CNC(=O)c1cc2c(cn1)[nH]c1ccccc12 | i | ? | i | nt | i | 25µM!
O=C1c2ccccc2C(=O)c2c(Nc3cc4c5c(ccc6c7ccc8c9c(cc(Nc%10cccc%11c%10C(=O)c%10ccccc%10C%11=O)c(c3c56)c97)-c3ccccc3C8=O)C(=O)c3ccccc3-4)cccc21 | i[11.4 µM] | 3.2µM | i[11.4 µM] | nt | ? | i[11.4 µM]
COc1ccc(-c2cc(C(F)(F)F)nc(N3CCCCCC3)n2)cc1 | i | i | i | i | i | i
COc1ccc(-c2nsc3c(N4CCCC4)ncnc23)cc1 | i | i | i | 1.6 | i | 0.79µM
Cc1cc(C(=O)CSc2nc3ccccc3[nH]2)c(C)n1C | i | i | i | nt | ? | 16µM
COc1cccc(-n2nnc3c(=O)n(Cc4c(F)cccc4Cl)cnc32)c1 | i | i | i | nt | i | i
CCN1CCN(c2nc3ccccc3nc2C(C#N)C(=O)OCc2ccccc2)CC1 (configuration not stated) | i | 1.3µM | i | i | i | i
CCCNC(=O)c1cc(-c2ccc(O)cc2)on1 | i | i | i | nt | i | i
O=C(OCC(=O)N1CCN(C(=O)c2ccco2)CC1)c1cc(-c2ccccc2)nc2ccccc12 | i | i | i | ? | 20µM | i
COc1ccc2[nH]cc(CCNc3nc(-c4ccc(C(=O)N(C)C)cc4)nc4ccccc34)c2c1 | ? | i | i | nt | i | i[2.29 µM]
O=C(Nc1cccc2cccc(NC(=O)c3ccco3)c12)c1ccco1 | i | 12.6µM | i | i | i | i
O=C(CC(SCCO)c1ccc(F)cc1)c1ccco1 (configuration not stated) | i | i | i | i | i | i
CC(=O)N1CCN(c2ccc(NCc3ccc(C)cc3)cc2)CC1 | 13µM | ? | i | i | i | i
CCCNC(=O)c1c[nH]c2ccc(S(=O)(=O)N(C)c3ccc(OCC)cc3)cc2c1=O | i | i | i | i | i | i
COc1ccc(CCN2C(=NC(=O)CCC(=O)O)SC3CS(=O)(=O)CC32)cc1OC (configuration not stated) | i | i | i | i | i | 12.6µM
COc1ccc(C=Nc2c(O)ccc3ccccc23)cc1OC | i[11.4 µM] | 3.98µM | i[11.4 µM] | nt | i[11.5 µM] | ?
COc1ccccc1OCC(=O)Nc1ccccn1 | i | i | i | ? | i | 10µM
Cc1cccc(CNc2nc(-c3ccoc3)nc3ccccc23)c1 | i | 16µM | i | nt | ? | i[2.29 µM]
Brc1ccc(-c2cn3cccnc3n2)cc1 | i | i | i | 5.9 | i | ?
COc1ccc2[nH]cc(CCNc3nc(-c4ccoc4)nc4ccccc34)c2c1 | i | 3.98µM | i | nt | ? | i[2.29 µM]
C/C(=N/O)c1ccc2cc(Br)c3ccccc3c2c1 | i[11.4 µM] | i[11.4 µM] | i[11.4 µM] | nt | i[11.5 µM] | i[11.4 µM]
O=C(N/N=C1/C[C@@H](O)[C@@H](O)[C@@H]2[C@@H]3C(=O)N(Cc4ccc5c(c4)OCO5)C(=O)[C@H]3CC[C@@H]12)OCc1ccccc1 | i[11.4 µM] | nt | nt | nt | i[11.5 µM] | i[11.4 µM]
Cc1nc(/N=C(\N)Nc2ccccc2)nc2ccccc12 | nt | nt | nt | 9.3 | nt | i
O=c1nc2s/c(=C\c3ccco3)c(=O)n2nc1Cc1ccc(F)cc1 | ? | ? | 15.8µM | i | i | i
Cc1ccccc1-n1nnnc1SCC(N)=O | i | i | i | nt | i | i
SMILES | ALOX15 inhib | Tau fil binding | Pol III holo inh | PK Bst | ERK AVP inh | FLuc inh
O=C1C[C@@H](c2ccc(O)cc2)Oc2cc(O)cc(O)c21 | i | ? | i | nt | i | i[11.4 µM]
O=C(NCCN1CCc2ccccc2C1)Nc1ccc(F)cc1 | i | i | i | nt | i | i
Cc1nc2cc3nc(C)sc3cc2s1 | i | i | i | i | i | 15.8µM
Cc1noc(C)c1-c1cc(NCCN2CCOCC2)ncn1 | i | i | i | nt | i | i[2.29 µM]
CS(=O)(=O)c1ccc2nc(NC(=O)C3COc4ccccc4O3)sc2c1 (configuration not stated) | ? | i | i | nt | i | ?
COc1ccc2c(c1)-c1nc(NC(=O)c3cccs3)sc1CC2 | 13µM | nt | nt | nt | nt | nt
CCCCC(=O)N(C)C | i | i | i | nt | i | nt
C=CCNc1nc2c3ccccc3n(C(C)=O)c2s1 | ? | i | i | i | i | 20µM
c1ccc2c(-c3ccncc3)c[nH]c2c1 | i | i | i | i | i | i
O=C(COc1ccc2c(c1)CCC2)N1CCc2ccccc21 | i | i | i | i | i | 25µM
CCOC(=O)N1CCN(c2nc(-c3ccc(Cl)cc3)cs2)CC1 | i | nt | nt | nt | nt | nt
COc1cccc(-c2csc(NC(C)=O)n2)c1 | i | i | i | nt | i | i
Cn1c(/N=C/c2c[nH]c3ccccc23)nc2ccccc21 | i | i | i | 0.3 | i | 0.631µM
CN1CCc2cc(Cl)c(O)cc2[C@@H](c2ccccc2)C1 | ? | ? | i | nt | i | i
CC1(C)O[C@@H]2C[C@H]3[C@H]4C[C@H](F)C5=CC(=O)C=C[C@@]5(C)[C@@H]4[C@H](O)C[C@]3(C)[C@]2(C(=O)CO)O1 | i | i | i | nt | i | i
Cc1cccc(C)c1-n1nnnc1SCSc1nnnn1-c1c(C)cccc1C | i | i | i | 3.5 | i | i
CCN1/C(=C\C(C)=O)Sc2ccc(OC)cc21 | nt | i | i | nt | nt | i
COc1ccc(-c2nc3cnc(OC)nc3n(C)c2=O)cc1 | i | i | i | nt | i | i[11.4 µM]
Cn1c(/C=N/n2cnnc2)nc2ccccc21 | i[11.4 µM] | i[11.4 µM] | i[11.4 µM] | nt | i | i
FC(F)C(F)(F)C1=CC(c2ccccc2)=NCCN1 | i | 12.6µM | i | nt | i | i
CCOC(=O)c1cc(-c2ccc3c(c2)OCCO3)nc2c1c(C)nn2CCC#N | i | i | i | nt | i | i
N#C/C(=C\c1ccc(O)c(O)c1)C(=O)NCCCc1ccccc1 | 2.51µM | i | i | i | ? | i
CS(=O)(=O)c1ccc2nc(NC(=O)c3cccs3)sc2c1 | i | i | i | 2.2 | i | 1µM
O=C(c1n[nH]c2ccccc12)N1CCN(S(=O)(=O)c2ccc3ccccc3c2)CC1 | i | i | i | 9.2 | i | i
CS(=O)(=O)c1ccc(C(O)C(CO)NC(=O)C(Cl)Cl)cc1 (configuration not stated) | i | nt | nt | nt | i | nt
SMILES | ALOX15 inhib | Tau fil binding | Pol III holo inh | PK Bst | ERK AVP inh | FLuc inh
COC(=O)CC1[C@@]2(C)C[C@]34OC5(C)OC6(C7CC(=O)OC(c8ccoc8)[C@]7(C)CCC6(O5)[C@]13C)C(OC(C)=O)[C@]4(OC(C)=O)C2OC(C)=O (some centres not stated) | i | nt | nt | nt | i | nt
Cn1c(NCc2c[nH]c3ccccc23)nc2ccccc21 | i | i | i | nt | ? | 25.1µM
Cc1cc(-n2c(C)cc(C(=O)CSc3ncnc4ccccc34)c2C)no1 | i | i | i | i | 20µM | i
O=C(C[N+]12CN3CN(CN(C3)C1)C2)c1ccc(-c2ccccc2)cc1 | i[11.4 µM] | 3.2µM | i[11.4 µM] | nt | i[11.5 µM] | i[11.4 µM]
COc1ccc2c(c1)N(C[C@@H](C)CN(C)C)c1ccccc1S2 | i | 10µM | i | nt | i | i
O=c1c(-c2ccc(F)c(F)c2)nc2cncnc2n1Cc1ccccc1 | i | 13µM | i | nt | i | i[11.4 µM]
